# Experimental data as given in ChEMBL document CHEMBL3988442, “University of Dundee, Small-Polar-MMV Screening Library” (2021).
# The whole screen tested about 66,000 compounds, of which about 960 (1.5%) showed an effect of 50% or more. This is one part of a sample in which strong results are shown more often than they occur.
# Tested on: Trypanosoma brucei
# Test: Trypanosoma brucei 72 hour study
# Type: functional, organism-based
# Set-up: scale not given: in the data most compounds retested in dose-response had high values
smiles,measurement,setting,value
CCN(Cc1nc2c(cnn2C)c(=O)[nH]1)c1cc(C)cc(C)c1,Percent Effect,10 µM,-28.14%
same,Percent Effect,"30.3 µM, […]",-21.13%
N#Cc1ccc(N2CCCC3(CCN(c4cncnc4)C3=O)C2)nc1.O=C(O)C(F)(F)F (stereo unspecified),Percent Effect,"30.3 µM, […]",-13.65%
Cl.O=C(Nc1cc(C(F)(F)F)c[nH]c1=O)C1CCCCN1 (stereo unspecified),Percent Effect,"30 µM, 30.03 µM",4.306%
COc1ccccc1NC(=O)CCNC(=O)c1ccoc1,Percent Effect,"30 µM, 30.03 µM",-15.64%
Cc1ccccc1NC(=O)CCNC(=O)c1ccoc1,Percent Effect,"30 µM, 30.03 µM",-20.37%
CNc1ccnc(NCCC(=O)Nc2ccccc2OC)n1,Percent Effect,"30 µM, 30.03 µM",54.56%
CNc1ccnc(NCCC(=O)Nc2ccccc2C)n1,Percent Effect,"30 µM, 30.03 µM",51.25%
CNc1ccnc(NCC(=O)Nc2cc(C)ccc2OC)n1,Percent Effect,"30 µM, 30.03 µM",42.18%
Cc1ccccc1CC(=O)NCCNc1nccc(C(F)(F)F)n1,Percent Effect,"30 µM, 30.03 µM",-20.25%
CN(C)C(=O)[C@H]1C[C@H]2[C@H](CCN2Cc2ccc3c(c2)OCO3)O1.O=C(O)C(F)(F)F,Percent Effect,"30 µM, 30.03 µM",17.59%
Cl.N#Cc1ccc(CNCC2(c3ccccc3)CCOCC2)cc1,Percent Effect,"30.3 µM, […]",24.88%
Cc1cccc(C(=O)N2CC[C@]3(C[C@H](OCc4ccccn4)CO3)C2)c1.O=C(O)C(F)(F)F,Percent Effect,"30.3 µM, […]",-74.39%
O=C(NCc1ccccn1)[C@]12COC[C@H]1CN(Cc1ccccc1F)C2.O=C(O)C(F)(F)F.O=C(O)C(F)(F)F,Percent Effect,"30.3 µM, […]",-30.47%
Cc1nc(CN2CC3(CCN(c4ncccn4)C3)CC2=O)cs1.O=C(O)C(F)(F)F (stereo unspecified),Percent Effect,"30 µM, 30.03 µM",-28.21%
COCCNC(=O)CCn1ncc2c(Cl)cccc21,Percent Effect,"30.3 µM, […]",-10.63%
CN1CCN(c2ccccc2NC(=O)NCCc2ccccc2)CC1,Percent Effect,"30.3 µM, […]",100.1%
CN1CCN(c2ccccc2NC(=O)NCC[S+](C)[O-])CC1 (stereo unspecified),Percent Effect,"30.3 µM, […]",11.12%
CN1CCN(c2ccccc2NC(=O)NCCc2ccc(O)cc2)CC1,Percent Effect,"30.3 µM, […]",8.397%
O=C(O)C(F)(F)F.O=C1[C@@H]2CCN(Cc3ccoc3)C[C@@H]2OCCN1c1ccccc1,Percent Effect,"30 µM, 30.03 µM",19.86%
CC(C)c1cccc(CSc2nnc(CN3CCCC3=O)o2)n1,Percent Effect,"30 µM, 30.03 µM",-4.842%
O=C1CCCN1Cc1nnc(SCc2ccc3c(c2)CCC3)o1,Percent Effect,"30 µM, 30.03 µM",47.68%
CC(C)Oc1ccc(CSc2nnc(CN3CCCC3=O)o2)cc1,Percent Effect,"30 µM, 30.03 µM",72.7%
O=C(Cc1ccccn1)N1CC[C@]2(C[C@@H](Oc3ncccc3F)CO2)C1.O=C(O)C(F)(F)F.O=C(O)C(F)(F)F,Percent Effect,"30 µM, 30.03 µM",-12.46%
CN(CCCn1cnc2c(N)ncnc21)Cc1ccccc1,Percent Effect,"30 µM, 30.03 µM",-6.688%
CNC(=O)c1cc2c(nc1N(C)C)CCN(c1ncc(F)cn1)CC2.O=C(O)C(F)(F)F,Percent Effect,"30.3 µM, […]",-8.544%
OCC1CCCN1c1cc(NCCc2ccsc2)ncn1 (stereo unspecified),Percent Effect,"30 µM, 30.03 µM",6.798%
Cc1cc(NC(=O)NCCO)nn1-c1ccc(Cl)cc1Cl,Percent Effect,"30 µM, 30.03 µM",-0.9538%
O=C(CN1C(=O)CC2(CCCC2)C1=O)NCCc1nccs1,Percent Effect,"30 µM, 30.03 µM",-3.261%
CN(Cc1ccccc1O)CC1CCCN(CCc2ccc(Cl)cc2)C1 (stereo unspecified),Percent Effect,"30 µM, 30.03 µM",6.545%
COc1ccc(CCN2CCCC(CN(C)Cc3[nH]cnc3C)C2)cc1 (stereo unspecified),Percent Effect,"30 µM, 30.03 µM",11.78%
CN(Cc1cnc(N)nc1)CC1CCCN(CCc2ccc(Cl)cc2)C1 (stereo unspecified),Percent Effect,"30 µM, 30.03 µM",-6.233%
CN(Cc1cccc(O)c1)CC1CCCN(CCc2ccc(Cl)cc2)C1 (stereo unspecified),Percent Effect,"30 µM, 30.03 µM",55.85%
Cc1nc[nH]c1CN(C)CC1CCCN(CCc2ccc(Cl)cc2)C1 (stereo unspecified),Percent Effect,"30 µM, 30.03 µM",61.25%
CN(Cc1ccncc1)CC1CCCN(CCc2ccc(Cl)cc2)C1 (stereo unspecified),Percent Effect,"30 µM, 30.03 µM",15.49%
Cc1ccc(NC(C)(C)c2nnnn2-c2ccc(Cl)cc2)c(C)c1,Percent Effect,"30 µM, 30.03 µM",-23.29%
Cc1nc2cc(C3CCN(Cc4ccccc4F)C3)nn2c(O)c1C (stereo unspecified),Percent Effect,"30.3 µM, […]",14.24%
Cc1nnc([C@H]2C[C@@H]3CCN(Cc4ccc(C)o4)C[C@H]3O2)[nH]1.O=C(O)C(F)(F)F,Percent Effect,"30 µM, 30.03 µM",-11.08%
COc1cc2c(cc1CN1CCn3c(CO)nnc3C1)CCC2.O=C(O)CC(O)(CC(=O)O)C(=O)O,Percent Effect,"30.3 µM, […]",-66.2%
O=C(COC[C@H]1CC[C@H]2[C@H](CCN2c2ccccn2)O1)N1CCCC1.O=C(O)C(F)(F)F,Percent Effect,"30 µM, 30.03 µM",-34.45%
O=C(COC[C@H]1CC[C@H]2[C@H](CCN2c2ncccn2)O1)N1CCCC1.O=C(O)C(F)(F)F,Percent Effect,"30 µM, 30.03 µM",52.31%
O=C(COCC1CC[C@H]2[C@H](CCN2c2ncccn2)O1)N1CCCC1.O=C(O)C(F)(F)F (stereo partly specified),Percent Effect,"30 µM, 30.03 µM",-11.45%
O=C(CC1CC1)N1CCC2(CC1)CN(c1cccnc1)C(=O)CO2.O=C(O)C(F)(F)F,Percent Effect,"30.3 µM, […]",-59.01%
CCOc1ncccc1C(=O)N1CCC(Nc2ccc(C)nn2)CC1,Percent Effect,"30.3 µM, […]",1.842%
same,Percent Effect,"10 mM, 10 mM as filed; unlikely as a test dose",-20.5%
CN(C)S(=O)(=O)N1C[C@H]2C[C@H](C(=O)Nc3cccnc3)[C@@H](C1)O2,Percent Effect,"30.3 µM, […]",-739.2%
COc1ccc(-c2cc(C3CC3)c(C#N)c(N)n2)cc1F,Percent Effect,"30.3 µM, […]",93.34%
N#Cc1c(C2CC2)cc(-c2ccc(O)cc2)nc1N,Percent Effect,"30 µM, 30.03 µM",17.72%
N#Cc1c(C2CC2)cc(-c2ccc(F)c(F)c2)nc1N,Percent Effect,"30.3 µM, […]",-90.74%
CN(C)CCO[C@@H]1CC[C@H]2[C@H]1OCCN2C(=O)c1ccc(F)cc1.O=C(O)C(F)(F)F,Percent Effect,"30.3 µM, […]",-19.82%
CN(C)c1cc(CNC(=O)Nc2ccc(N3CCCC3)nc2)ccn1,Percent Effect,"30.3 µM, […]",18.28%
O=C(CC1CCC2(CC1)CCN(Cc1cccnc1)CC2)N1CC=CC1.O=C(O)C(F)(F)F.O=C(O)C(F)(F)F,Percent Effect,"30.3 µM, […]",-37.26%
O=C(C1CCOC1)N1CCC2(CCN(Cc3nccs3)C2)CC1 (stereo unspecified),Percent Effect,"30 µM, 30.03 µM",6.218%
O=C(C1CCOCC1)N1CCC2(CCN(Cc3nccs3)CC2)CC1.O=C(O)C(F)(F)F,Percent Effect,"30 µM, 30.03 µM",11.85%
O=C(C1CCOC1)N1CCC2(CCN(Cc3nccs3)CC2)CC1 (stereo unspecified),Percent Effect,"30 µM, 30.03 µM",55.49%
CCn1cc(C(=O)N2C[C@H]3C[C@H](Oc4ccccc4)C[C@H]3C2)cn1,Percent Effect,"30.3 µM, […]",7.287%
CS(=O)(=O)NCc1nnc2n1CCN(Cc1ccncc1)C2,Percent Effect,"30.3 µM, […]",-346.7%
CS(=O)(=O)NCc1nnc2n1CCN(Cc1ccccn1)C2,Percent Effect,"30.3 µM, […]",73.82%
CS(=O)(=O)NCc1nnc2n1CCN(Cc1cccnc1)C2,Percent Effect,"30.3 µM, […]",-308.6%
CC(C)=CCN1C(=O)[C@H]2CC[C@@H]1CN(c1ncccc1C(N)=O)C2,Percent Effect,"30 µM, 30.03 µM",2.727%
CC1c2ncc(CNC(=O)C3CC3)n2CCN1Cc1nccs1.O=C(O)C(F)(F)F (stereo unspecified),Percent Effect,"30.3 µM, […]",-11.04%
CN1CC(Nc2nc3c(cnn3C(C)(C)C)c(=O)[nH]2)CCC1=O (stereo unspecified),Percent Effect,"30 µM, 30.03 µM",-21.89%
CC(C)(C)n1ncc2c(=O)[nH]c(NC3CC=CC3)nc21,Percent Effect,"30 µM, 30.03 µM",100.8%
CC(C)(C)n1ncc2c(=O)[nH]c(N3CC(O)C3)nc21,Percent Effect,"30 µM, 30.03 µM",18.67%
Cc1ncc(CN2CCC(N(C)Cc3noc(C4CC4)n3)C2)s1 (stereo unspecified),Percent Effect,10 µM,-20.3%
CC(Cn1cccn1)NC(=O)NCc1cccnc1 (stereo unspecified),Percent Effect,10 µM,-30.88%
O=C(O)C(c1ccc2c(c1)OCCO2)N1CCC(N2CCSCC2)CC1 (stereo unspecified),Percent Effect,"30 µM, 30.03 µM",-29.57%
CN(Cc1nc(N)c2ccccc2n1)CC1CCCN1c1cccnn1 (stereo unspecified),Percent Effect,"30 µM, 30.03 µM",4.932%
Cc1nc2ccccc2nc1CN(C)CC1CCCN1c1cccnn1 (stereo unspecified),Percent Effect,"30 µM, 30.03 µM",-12.68%
Cc1nc(CN(C)CC2CCCN2c2cccnn2)nc2ccccc12 (stereo unspecified),Percent Effect,"30.3 µM, […]",101.1%
Cc1nn(C)c(N(C)C)c1CNCCOc1ccc2c(c1)OCO2.Cl,Percent Effect,10 µM,-62.44%
O=C(O)C(F)(F)F.O=C([C@@H]1C[C@@H]2CCN(c3cccc(F)c3)C[C@H]2O1)N1CCCC1,Percent Effect,"30.3 µM, […]",-10.13%
Cc1ccc(CN(Cc2ccccn2)C2CC(C)(C)NC(C)(C)C2)s1.O=C(O)CC(O)(CC(=O)O)C(=O)O,Percent Effect,"30.3 µM, […]",71.04%
Cc1ccccc1-c1cc(NC(=O)NC2CC2)n(CCO)n1,Percent Effect,"30.3 µM, […]",80.61%
CCOCC(=O)N1C[C@@H]2CCN(c3cnccn3)C[C@@H]2C1.O=C(O)C(F)(F)F,Percent Effect,"30.3 µM, […]",-17.39%
Cc1nc(NC(=O)C2CCCN(C(=O)C3CC3)C2)sc1C (stereo unspecified),Percent Effect,"30 µM, 30.03 µM",-11.09%
Cc1nc(-c2ccccc2)cc(C2CCNCC2)n1.Cl,Percent Effect,"30.3 µM, […]",-24.18%
CN1CCN(C(=O)C2CCN(c3cccnn3)CC2)CC1,Percent Effect,"30.3 µM, […]",-20.3%
CSc1nccc(N2CCC3(CCCN(CCc4ccccc4)C3)C2)n1 (stereo unspecified),Percent Effect,"30.3 µM, […]",100.6%
O=C(Cc1ccc(F)c(F)c1)NC1COc2ccccc2C1=O (stereo unspecified),Percent Effect,"30.3 µM, […]",53.93%
CCc1ccc(S(=O)(=O)N2Cc3c(CN(C)C)nn(C)c3C2)cc1.O=C(O)C(F)(F)F,Percent Effect,"30.3 µM, […]",-1.293%
CN1CCC(N2Cc3nc(N)ncc3C2=O)CC1,Percent Effect,"30.3 µM, […]",-14.03%
CC[C@@H]1N(Cc2ccc(F)cc2)CCC[C@]12CCC(=O)N2CCOC.O=C(O)C(F)(F)F,Percent Effect,"30.3 µM, […]",-80.81%
C[C@@H]1CN(C2CCN(Cc3nn(C)c4cccc(Cl)c34)CC2)C[C@H](C)O1,Percent Effect,"30.3 µM, […]",10.53%
CNc1cccc(CC2COCCN(C(=O)c3cccnc3)C2)n1 (stereo unspecified),Percent Effect,"30.3 µM, […]",5.622%
COCCN1CCC(CNC(=O)Nc2ccc(F)c(Cl)c2)C1 (stereo unspecified),Percent Effect,"30.3 µM, […]",73.54%
COCCN1CCC(CNC(=O)c2cc(C)cc(C)c2)C1 (stereo unspecified),Percent Effect,"30 µM, 30.03 µM",28.41%
Cc1ccc(N2CCC3(CCN(C(=O)c4ccsc4)CC3)CC2)nn1,Percent Effect,"30 µM, 30.03 µM",20.14%
COCCN1C(=O)[C@H]2CC[C@@H]1CN(S(=O)(=O)c1ccc(C#N)cc1)C2,Percent Effect,"30.3 µM, […]",-35.87%
Cc1nc(Nc2ncccn2)cc(C2CCCN2CC(C)C)n1 (stereo unspecified),Percent Effect,"30 µM, 30.03 µM",-16.62%
N#Cc1c(Cl)nsc1NCc1ccnc(OCC(F)(F)F)c1,Percent Effect,"30 µM, 30.03 µM",-8.155%
O=C(O)CC(O)(CC(=O)O)C(=O)O.OCCN(Cc1ccncc1)CC1(c2ccc(Cl)cc2)CCCC1,Percent Effect,"30.3 µM, […]",12.41%
O=C(O)C(F)(F)F.O=C(c1cccs1)N1CCCC2(COCCN(c3cccnc3)C2)C1 (stereo unspecified),Percent Effect,"30.3 µM, […]",-669.5%
CC(C)(C)NC(=O)CN1CCNCC1.Cl.Cl,Percent Effect,"30 µM, 30.03 µM",-49.47%
CC[C@@H](CO)Nc1nccc(-c2c[nH]c3cc(C(=O)OC)ccc23)n1,Percent Effect,"30.3 µM, […]",72.65%
CCOc1ccc([C@@H]2N[C@H](c3nccs3)Cc3ccsc32)cc1OC,Percent Effect,"30.3 µM, […]",10.72%
